# Screening data as filed in PubChem BioAssay.
# Shown are actives, neighbours in structure and some others; about 2.6% of the full set was active somewhere.
# PAD4 inh: human PAD4 inhibitors, primary screen, biochemical, fluorescence polarization, 1536-well format | Protein-arginine deiminase type-4 (Homo sapiens), Q9UM07 | recombinant PAD4, RCA probe fluorescence polarization | inhibition, % at 6.36 µM | 330,000 compounds, 0.41% hits | AID 485272, 2010;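 active = percent inhibition above a cutoff equal to the mean of all tested compounds plus 3 SD, cut at about 15% in these data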;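 also: 0% = PAD4 with RCA probe and DMSO and 100% = probe without PAD4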
# Fam108B inh: mouse Fam108B serine hydrolase inhibitors, primary screen, counter-screen for RBBP9 inhibitor project, biochemical, fluorescence polarization; inhibition, % at 9.51 µM; recombinant Fam108B, FP-Rh probe fluorescence polarization; 300,000 compounds, 0.33% hits;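 active = inhibition above the screen mean inhibition plus 3 SD, computed separately per campaign, cut at about 18% in these data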;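 also: inhibitors lower polarization as less probe binds the enzyme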
# PME-1 inh: PME-1 inhibitors via competitive probe labeling, primary screen, biochemical, fluorescence polarization, FP-Rh probe, HTS; recombinant PME-1; inhibition, % at 5.9 µM; 320,000 compounds, 0.53% hits; Protein phosphatase methylesterase 1 (Homo sapiens), Q9Y570;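 active = inhibition above the campaign mean of all compounds plus 3 SD, cut at about 26% in these data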;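 also: competitive labeling of PME-1 active site by serine hydrolase directed probe; 0% = PME-1 with DMSO and 100% = wells lacking PME-1 enzyme; inhibitors block probe labeling so polarization falls and inhibition rises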
# SIAE primary: human SIAE inhibitors, primary screen, biochemical, fluorescence polarization, FP-Rh probe, 1536-well HTS; Sialate O-acetylesterase (Homo sapiens), Q9HAT2; SIAE FP-Rh probe binding; inhibition, % at 9.66 µM; 370,000 compounds, 0.69% hits; AID 1053197, 2014;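 active = inhibition above a cutoff: mean of compounds within the control limits plus 3 SD of those, cut at about 17% in these data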;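 also: 0% = plate median of compound wells and 100% = probe without SIAE protein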
# TCR CD3 inh: inhibitors of human TCR-CD3 interaction, primary screen, biochemical, fluorescence, TAMRA-labeled TCR probe; T-cell receptor (TCR); inhibition, % at 9.4 µM; 360,000 compounds, 0.37% hits; AID 651800, 2012; in the data active = inhibition above about 19%;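 also: recombinant mutant TCR 2C K166C tagged with TAMRA read by polarization; 0% = receptor in buffer alone and 100% = receptor with positive control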
# PRMT1 inh: PRMT1 methyltransferase inhibitors, primary screen, biochemical, fluorescence polarization | Protein arginine N-methyltransferase 1 (Homo sapiens), Q99873 | 370,000 compounds, 1.3% hits | inhibition, % at 2.79 µM | recombinant PRMT1, activity-based probe fluorescence polarization;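 active = inhibition above about 21% made by adding two undisclosed values, limit read from the data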
# PRMT1 confirm: PRMT1 methyltransferase inhibitors, confirmation, biochemical, fluorescence polarization, triplicate. inhibition, % at 2.79 µM. shares compounds with PRMT1 inh. 3,300 compounds, 42% hits. AID 687036, 2013. recombinant His-PRMT1, activity-based probe fluorescence polarization;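 active = mean inhibition across replicates above the hit cutoff derived for the earlier primary screen, cut at about 22% in these data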
# An asterisk follows results filed as active; nt = no result given.
SMILES,PAD4 inh,Fam108B inh,PME-1 inh,SIAE primary,TCR CD3 inh,PRMT1 inh,PRMT1 confirm
O=C(/C=C/c1ccco1)Nc1cccc(C(=O)Nc2ccccc2C(=O)O)c1,-13,-31,-55,-64,6,26*,46*
O=C1NNC(c2ccccc2)=N/C1=C\c1ccco1,1,1,3,12,-1,30*,13
O=c1c(O[C@H]2O[C@@H](CO)[C@H](O)[C@@H](O)[C@@H]2O)c(-c2ccc(O)cc2)oc2cc(O)cc(O)c12,0,nt,5,-1,-8,6,nt
O=C(CSc1nccc(=O)[nH]1)Nc1cccc(S(=O)(=O)N2CCOCC2)c1,3,2,5,-7,-2,45*,32*
CC(C)(C)OC(=O)NCc1ccccc1/C=C/S(=O)(=O)NC1CCCC1,nt,nt,nt,2,nt,0,nt
COC(=O)c1c(NC(=O)CCC(=O)O)sc(Cc2ccccc2)c1C,-4,-3,-1,0,-3,3,nt
Cc1c(NC(=O)C2CCCN(S(=O)(=O)c3ccc(F)cc3)C2)c(=O)n(-c2ccccc2)n1C (centres undefined),nt,nt,nt,-4,nt,6,nt
CC1=C(C(=O)N2CCOCC2)C(c2ccc(O)cc2)NC(=S)N1 (centres undefined),3,2,-1,-2,-6,3,nt
O=C1NC(=S)S/C1=C\c1cc(Cl)cc(Cl)c1O,nt,nt,nt,-71,-55,32*,34*
O=C(CSc1nnc(-c2cc3ccccc3cc2O)n1Cc1ccco1)N1CCc2ccccc2C1,-4,3,-1,-10,-4,32*,5
N#Cc1c2c(c(-c3ccco3)[nH]c1=O)CCCC2,-1,-1,1,8,5,46*,2
Cc1nn(C)c(-c2n[nH]c(=S)n2Cc2ccco2)c1Cl,2,4,-1,-3,-5,28*,3
COc1cccc(-c2noc(-c3cccnc3)n2)c1,-4,5,-5,-3,-6,-1,nt
COc1ccc(S(=O)(=O)n2cnc(C)c2)cc1,-5,-2,-4,1,0,1,nt
COc1ccc(OC)c(C2CC(=O)N3CN(c4ccccc4F)CSC3=C2C#N)c1 (centres undefined),3,-1,-3,1,-3,33*,22*
C=CCOC(=O)N[C@H](c1ccccc1)[C@H](C)/C=C/CC(=O)OC,nt,nt,nt,3,nt,-2,nt
NC(=O)C1Cc2ccccc2CN1C(=O)c1cccc(Oc2ccccc2)c1 (centres undefined),-4,3,5,1,-1,106*,7
COc1ccc(S[C@]2(C(=O)N3CCN(C(C)=O)CC3)CC(=O)N(C(=O)C3CC3)[C@@H]2c2ccc(OC)cc2)cc1,nt,nt,nt,1,nt,53*,44*
O=C1N/C(=C/c2ccc(N3CCOCC3)o2)C(=O)N1c1cccc(Cl)c1,-5,-1,0,2,-2,30*,-7
Cc1ccc(/C=N/N=C/c2ccc(C)cc2)cc1,-3,2,0,-1,10,-2,nt
CCN(C(=O)CN1CCN(c2ccc(O)cc2)CC1)c1c(N)n(Cc2ccccc2)c(=O)[nH]c1=O,2,3,-4,6,6,27*,9
O=C(O)C1CSC(c2coc3ccccc3c2=O)N1 (centres undefined),1,-1,-3,-8,12,51*,35*
O=C(OCc1ccccc1)[C@H](Cc1ccccc1)NC(=O)[C@@H]1CC=C[C@@H]2CCN(CCc3ccccc3)C(=O)[C@@H]21,nt,nt,nt,7,nt,0,nt
